Assay outcomes deposited in PubChem BioAssay by Buhrlage Lab, Dana-Farber Cancer Institute and Novartis Institutes for BioMedical Research (Cambridge, Mass).
A selection: hits, their analogues and other compounds. The true share with any hit is near 13%.
OTUD3 block: inhibitors of human OTUD3 deubiquitinase | purified OTUD3, Ub-rhodamine fluorescence, 2 h | inhibition, % at 25 µM | 47,000 compounds, 0.7% hits | AID 1645858, 2021
USP8 block: inhibitors of human USP8 deubiquitinase | Ubiquitin carboxyl-terminal hydrolase 8 (Homo sapiens), P40818 | purified USP8, Ub-rhodamine cleavage fluorescence, 30 min | inhibition, % at 20 µM | 47,000 compounds, 4.2% hits | AID 1645853, 2021
USP30 block: inhibitors of human USP30 deubiquitinase; 47,000 compounds, 5.3% hits; inhibition, % at 25 µM; purified USP30, Ub-rhodamine cleavage fluorescence; AID 1645860, 2021; Ubiquitin carboxyl-terminal hydrolase 30 (Homo sapiens), Q70CQ3
USP28 inh: inhibitors of human USP28 deubiquitinase | AID 1645857, 2021 | Ubiquitin carboxyl-terminal hydrolase 28 (Homo sapiens), Q96RU2 | inhibition, % at 25 µM | purified USP28, Ub-rhodamine cleavage fluorescence, 30 min | 47,000 compounds, 3% hits
USP17 inh: inhibitors of human USP17 deubiquitinase; Ubiquitin carboxyl-terminal hydrolase 17-like protein 5 (Homo sapiens), A8MUK1; purified USP17, Ub-rhodamine cleavage fluorescence, 3 h; inhibition, % at 50 µM; 47,000 compounds, 6.5% hits; AID 1645855, 2021
Each line names hits and unclear results; the compound was inactive in the other large screens. Cut-off read from the data, not from the text of the source: active = inhibition above about 30%; inactive = the rest.

Cc1nccnc1CCC1COCCN1C(=O)c1n[nH]c2ccccc12 (configuration not stated)	none
C[C@]12C(=O)N(c3ccc(C(=O)NCc4ccco4)cc3)C(=O)N1CCc1c2[nH]c2ccccc12	none
COc1cccc(C(=O)Nc2nc(-c3ccco3)c(-c3ccco3)s2)c1	USP8 block 62, USP17 inh 44
O=C(Cc1nnc(-c2cnccn2)o1)Nc1ccc(F)c(Cl)c1	none
Cn1c(SCC(=O)c2ccc(F)cc2)nnc1-c1cc2ccccc2o1	USP8 block 41, USP30 block 88, USP17 inh 73
CC(=O)Nc1ccc(S(=O)(=O)N2CCC(N3CCN(c4ccc(F)cc4)CC3)CC2)cc1	none
CC(C)N1Cc2ccccc2CN2CCN(S(=O)(=O)N3CCOCC3)CC2C1 (configuration not stated)	none
O=[N+]([O-])c1ccc2c(c1)nc1n2CCN(Cc2ccco2)C1	USP30 block 42, USP28 inh 43, USP17 inh 61
Cc1nc(CNC(=O)c2ccc(-c3noc(C4CC4)n3)cc2)no1	none
Cc1ccc(N(CC(=O)Nc2cccc(C)c2C)S(=O)(=O)c2c(C)noc2C)cc1	none
CCc1nc2c(-c3ccncc3)nsc2c(=O)n1CC(=O)Nc1ccccc1	none
CCN1CCN(c2cc(C)c3cc(NC(=O)c4ccco4)ccc3n2)CC1	USP8 block 48
CCc1ccc(-c2noc(-c3cn(C)c4cc(N5CCOCC5)c(F)cc4c3=O)n2)cc1	none
O=C(NCC1CCCO1)N1CCCn2nc(-c3cccnc3)cc2C1 (configuration not stated)	none
Cc1ccc(NC(=O)CSc2nc3nc(C)ccc3o2)cc1	none
O=C(Cn1c(=O)n(Cc2ccccc2)c(=O)c2cc(Cl)ccc21)NCc1ccco1	none
CN1CCn2c(-c3cccc(F)c3)cnc2C12CCNCC2	none
O=C1CC(C(=O)Nc2ccccc2F)n2c(nc3ccccc32)N1 (configuration not stated)	USP8 block 39
COc1ccc(N2CCN(CC(O)COCc3ccc(Cl)cc3)CC2)cc1 (configuration not stated)	none (no result: USP17 inh)
c1ccc(CCN2CCn3c(nc4ccccc43)C2)cc1	none
O=C(Oc1ccc2c(c1)OCO2)C(c1ccccc1)c1ccccc1	USP8 block 31
O=C(Nc1ccc2c(c1)OCCO2)c1cccc(N2C(=O)CCS2(=O)=O)c1	none
C/C(Nc1ccc2oc(=O)ccc2c1)=C1/C(=O)CC2[C@H]1C2(C)C (some centres not stated)	USP8 block 41 (no result: USP17 inh)
CN(CC(=O)N1CCCCC1)c1nnc(N2CCCCC2=O)s1	none
CN1CCc2c(sc3c2c(NCc2cccnc2)nc2nnnn23)C1	USP8 block 39
Cc1ccc(CN2CC=C(C(=O)NCc3cccc(Cl)c3)CC2)cc1	none
CCCS(=O)(=O)NCc1ccc2[nH]c(C)cc2c1	none (no result: USP30 block, USP28 inh)
COc1cccc(NC(=O)c2c(O)c3ccccc3n(CC(C)C)c2=O)c1	USP8 block 85.4
O=C(CSc1ccc2nnc(CCNS(=O)(=O)c3ccccc3)n2n1)Nc1ccc(OC(F)(F)F)cc1	none
Cc1cc(C)n(CC2CCCCN2C(=O)Cn2cncn2)n1 (configuration not stated)	none
COC[C@H]1C[C@@H]2CN(C(=O)CN)C(C)[C@H]1N2Cc1ccccc1 (some centres not stated)	none
Cc1ccc(-c2nc3ncccc3o2)cc1NC(=O)COc1ccc([N+](=O)[O-])cc1	USP17 inh 40
CCCC1Cc2c(sc3nc(SCc4ccccc4Cl)nc(N)c23)CO1 (configuration not stated)	USP17 inh 40
Cn1c(=O)cc(C(=O)Nc2cc(Cl)ccc2Cl)[nH]c1=O	none
Cc1cc(=O)[nH]c(N2CCN(CC(=O)N3CCCC(C)C3)CC2)n1 (configuration not stated)	none
Cc1cc2cc(CNC(=O)Cc3ccc([N+](=O)[O-])cc3)ccc2[nH]1	USP17 inh 37.5
Fc1ccccc1CN1CCN(Cc2cccnc2)CC1	none
COc1ccc(C(=O)NCc2csc3ccccc23)cc1	USP30 block 64.2, USP28 inh 34.7
COCCCNC(=O)c1ccc(Cn2c(=O)c3ccccc3n(CC(=O)c3ccccc3)c2=O)cc1	none
C[C@]12C(=O)N(c3cccc(C(=O)O)c3)C(=O)N1CCc1c2[nH]c2ccccc12	USP30 block 36.3
CCCCSc1nc(N)c2c3c(sc2n1)COC(CCC)C3 (configuration not stated)	none
COc1ccc(Cc2nnc(Nc3ccc(F)cc3)[nH]c2=O)cc1	USP8 block 52.4
CC(OC(=O)c1ccc(N2CCCC2=O)cc1)C(=O)Nc1ccc2c(c1)OCO2 (configuration not stated)	USP8 block 56
Cn1c(NC(=O)c2ccc(Cl)cc2)c(-c2ccccc2)c(=O)c2ccccc21	none
Cc1ccc(Cn2c(=O)c3ccccc3n3c(CCC(=O)NCCN4CCOCC4)nnc23)cc1	none
Cc1ccc(C(=O)C2CC(=O)Nc3c2c(C)nn3-c2ccc(C)c(C)c2)s1 (configuration not stated)	USP30 block 50, USP17 inh 70
COc1ccc(NS(=O)(=O)c2cc(NC(=O)CCc3nc4ccccc4s3)ccc2C)cc1	USP30 block 35.2, USP17 inh 59.6
O=C(NCc1ccc(Cl)cc1)c1ccc(N2CCCS2(=O)=O)cc1	USP28 inh 44.7, USP17 inh 64.2
COc1ccc(NC(=O)CC(=O)c2ccc([N+](=O)[O-])cc2)cc1S(=O)(=O)Nc1ccc(Cl)cc1	USP8 block 58, USP30 block 61, USP17 inh 38
O=C(O)c1c(CNCc2cccs2)c2ccccc2n1Cc1cccc(F)c1	USP17 inh 47.2
O=C(Nc1ccc(-n2nnc(C(=O)N3CCCC3)n2)cc1)c1ccco1	none
Cn1c(=O)c2c(nc(CN3CCOCC3)n2Cc2ccc(F)cc2)n(C)c1=O	none
CC(NC(=O)CNC(=O)c1ccc2c(c1)OCO2)c1cc2ccccc2o1 (configuration not stated)	USP17 inh 42
Cc1cccc(N(Cc2cc(=O)[nH]c3ccccc23)C(=O)c2ccc(Br)cc2)c1	none
CCCCC(C)/C=C(C)/C=C(\C)C(N)=O (configuration not stated)	USP30 block 32.1
